Laboratory results taken from PubChem BioAssay.

system: Inhibin beta A chain (activin A); assay: small molecules binding activin A – biochemical, small-molecule microarray, 635 nm fluorescence scan, primary screen (AID 1107); settings: INHBA, higher = more signal;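 further: mouse activin A protein probed at 4.33 µg/mL on printed slides; score merges bound-protein fluorescence near 667 nm with spot signal-to-noise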

**Q.** For CCOC(=O)C[C@H]1[C@H](OC(=O)c2ccccc2-c2ccccc2)[C@@H](NC(=O)c2ccccc2)c2cc(OCCCO)ccc2N1C(=O)Cc1ccc(OC)cc1, which composite z-score is on record?
**A.** 0.264

**Q.** C=CCC(OC(C)=O)[C@@H]1[C@@H](N(Cc2ccc(-c3cccc(C(F)(F)F)c3)o2)C(=O)c2cccc3ccccc23)c2cc(OCCCO)ccc2N1C(=O)c1ccc(-c2ccccc2)cc1 (stereo not given in full) was tested. Which composite z-score did it give?
**A.** 1.09

**Q.** How did the composite z-score turn out when C[C@H]1ON(c2ccccc2)[C@@H](c2ccccc2)[C@@H]1C(=O)N1C(=O)OC[C@@H]1c1ccccc1 was run?
**A.** 0.631

**Q.** With COCCOC(=O)N1C(=O)[C@@]2(c3cc(C#CCNC(N)=O)ccc31)[C@H](C(N)=O)[C@H]1C(=O)O[C@H](c3ccccc3)[C@H](c3ccccc3)N1[C@@H]2c1ccc(OCCO)cc1 as the compound, how does the composite z-score read?
**A.** 1.35

**Q.** With CCCC=C(CCC)[C@@H](NS(=O)(=O)c1cccc2cccnc12)c1ccc(C(=O)OC)cc1 as the compound, how does the composite z-score read?
**A.** 0.948

**Q.** CCOC(=O)C1=CC[C@@H](c2ccccc2)N(S(=O)(=O)c2ccc(C)cc2)[C@H]1C=C(C)C was tested. Which composite z-score did it give?
**A.** 1.11

**Q.** C#CCNS(=O)(=O)N(C)C was tested. Which composite z-score did it give?
**A.** -0.128

**Q.** For O=C1O[C@H](c2ccccc2)[C@H](c2ccccc2)N2[C@H]1[C@@H](C(=O)N1CCN(c3ncccn3)CC1)[C@]1(C(=O)Nc3ccc(C#CCCO)cc31)[C@H]2c1ccc(OCCO)cc1, which composite z-score is on record?
**A.** 0.463

**Q.** For COCCOC(=O)N1C(=O)[C@@]2(c3cc(C#CC4(O)CCCCCC4)ccc31)[C@H](C(=O)N1CCN(c3ncccn3)CC1)[C@H]1C(=O)O[C@H](c3ccccc3)[C@H](c3ccccc3)N1[C@@H]2c1ccc(O)cc1, which composite z-score is on record?
**A.** 0.921

**Q.** Cc1cc(C)c(C(O)C2C=CC3C(=O)N(c4ccccc4)C(=O)C3N2Nc2ccc([N+](=O)[O-])cc2)c(C)c1 (stereo not given) was tested. Which composite z-score did it give?
**A.** 0.471

**Q.** For Cc1ccc(S[C@]2(C(=O)O)CC(=O)N(C3CCCCC3)[C@@H]2c2ccc(CO)cc2)cc1, which composite z-score is on record?
**A.** 0.378

**Q.** CCOc1cc(C(O)C2C=CC3C(=O)NC(=O)C3N2Nc2ccccn2)ccc1O (stereo not given) was tested. Which composite z-score did it give?
**A.** 0.925

**Q.** CC(=O)NCCCC[C@@H]1NC(=O)[C@@H]2C[C@H](C(=O)NCCCC[N+](C)(C)C)[C@H](c3cccc(OCCO)c3)N2C1=O was tested. Which composite z-score did it give?
**A.** -0.146

**Q.** With COc1ccc([Si](C)(C)[C@@H]2[C@@H](CC(=O)N(CCO)Cc3ccccc3)O[C@]3(C(=O)N(Cc4ccc(N5CCOC5=O)cc4)c4ccccc43)[C@H]2C)cc1 as the compound, how does the composite z-score read?
**A.** 0.529

**Q.** With COC(=O)[C@]1(Cc2ccccc2CN=[N+]=[N-])N=C(c2ccc(OCCCO)cc2)O[C@@H]1c1ccccc1CN=[N+]=[N-] as the compound, how does the composite z-score read?
**A.** 0.721

**Q.** How did the composite z-score turn out when CN(C)C(=O)[C@]1(Cc2ccccc2N=[N+]=[N-])N=C(c2ccc(OCCCO)cc2)O[C@@H]1c1ccccc1CN=[N+]=[N-] was run?
**A.** 0.764

**Q.** For CC(C)(C)OC(=O)CC[C@@]1(C(=O)N2CCCCC2)N=C(c2ccc(OCCCO)cc2)O[C@@H]1c1ccccc1CN=[N+]=[N-], which composite z-score is on record?
**A.** 0.534

**Q.** Which composite z-score does the source give for CCN(CC)c1ccc(N2CC=CC34O[C@@H]5/C=C\CCCOC(=O)C5[C@H]3C(=O)N(CCCCCO)[C@@H]4C2=O)cc1 (stereo not given in full) here?
**A.** -0.399

**Q.** How did the composite z-score turn out when [N-]=[N+]=Nc1ccccc1C[C@]1(C(=O)NCCN2CCOCC2)N=C(c2ccc(OCCCO)cc2)O[C@H]1c1ccccc1N=[N+]=[N-] was run?
**A.** 1.18

**Q.** How did the composite z-score turn out when COC(=O)[C@]1(Cc2ccccc2CN=[N+]=[N-])N=C(c2ccc(OCCCO)cc2)O[C@@H]1c1ccccc1 was run?
**A.** 0.53

**Q.** How did the composite z-score turn out when COCCOC(=O)N1C(=O)[C@@]2(c3cc(C#Cc4ccc(OC)cc4)ccc31)[C@H](C(=O)N1CCc3cc(OC)c(OC)cc3C1)[C@H]1C(=O)O[C@H](c3ccccc3)[C@H](c3ccccc3)N1[C@@H]2c1ccc(O)cc1 was run?
**A.** 0.837

**Q.** For COCCOC(=O)N1C(=O)[C@@]2(c3cc(C#CCCO)ccc31)[C@H](C(=O)NC[C@H](O)c1ccccc1)[C@H]1C(=O)O[C@H](c3ccccc3)[C@H](c3ccccc3)N1[C@@H]2c1ccccc1OCCO, which composite z-score is on record?
**A.** 0.95

**Q.** How did the composite z-score turn out when COc1ccccc1CN1C(=O)c2ccccc2[C@@H](C(=O)NCC(C)C)[C@@H]1c1ccc(CO)cc1 was run?
**A.** 0.002

**Q.** Which composite z-score does the source give for C=CCN1C(=O)[C@@]2(O[C@@H](CCn3cc([C@H](O)c4ccccc4)nn3)[C@H]([Si](C)(C)c3ccc(OC)cc3)[C@H]2C)c2cc(NC(=O)c3ccc(OC)cc3)ccc21 here?
**A.** 1.07

**Q.** With O=C(O)[C@]1(CCS(=O)(=O)c2ccccc2)N=C(c2ccc(OCCCO)cc2)O[C@@H]1c1ccccc1 as the compound, how does the composite z-score read?
**A.** 0.849

**Q.** With CN(C)CCCN1C(=O)[C@@]2(Cc3ccccc31)c1ccccc1C(=O)N(Cc1ccccc1)[C@H]2c1ccc(CO)cc1 as the compound, how does the composite z-score read?
**A.** 0.799

**Q.** Which composite z-score does the source give for COC(=O)C(CC#Cc1ccc2c(c1)[C@]1(C(=O)N2)[C@H](c2ccc(O)cc2)N2[C@H](c3ccccc3)[C@H](c3ccccc3)OC(=O)[C@H]2[C@@H]1C(N)=O)C(=O)OC here?
**A.** -0.611

**Q.** O=C1C2C=CC(C(O)c3ccc(Br)cc3)N(Nc3ccccc3)C2C(=O)N1c1ccccc1 (stereo not given) was tested. Which composite z-score did it give?
**A.** 1.23

**Q.** Which composite z-score does the source give for O=C(O)[C@@]1(Cc2ccccc2)COC(c2ccc(OCCCO)cc2)=N1 here?
**A.** 0.53

**Q.** With COC(=O)c1ccc(OC)c(/C=C\CC(CCc2ccccc2)OC(=O)c2ccncc2)c1 (stereo not given) as the compound, how does the composite z-score read?
**A.** 1.81

**Q.** Which composite z-score does the source give for COC(=O)[C@@]1(Cc2ccc(OC)cc2)[C@H]2c3cc(C(=O)N4CCCC4)n(CCc4ccc(O)c(OC)c4)c3C[C@H]2CN1C(=O)c1ccccc1 here?
**A.** 1.04

**Q.** How did the composite z-score turn out when C[N+](C)(C)CCCC[C@@H]1NC(=O)[C@H]2C[C@@H](C(=O)NCCCCCCN)[C@@H](c3cccc(OCCO)c3)N2C1=O was run?
**A.** 1.63

**Q.** For COC(=O)[C@]1(Cc2ccccc2N=[N+]=[N-])N=C(c2ccc(OCCCO)cc2)O[C@@H]1c1ccccc1, which composite z-score is on record?
**A.** 0.897

**Q.** How did the composite z-score turn out when CC(C)N1C(=O)c2ccccc2[C@](C)(C(=O)O)[C@@H]1c1ccc(CO)cc1 was run?
**A.** 0.532

**Q.** With COc1ccc(C(=O)Nc2ccc3c(c2)[C@]2(O[C@@H](CCO)[C@H]([Si](C)(C)c4ccc(OC)cc4)[C@H]2C)C(=O)N3Cc2ccccc2)cc1 as the compound, how does the composite z-score read?
**A.** 1.11
